# This is one part of a sample in which hits are shown more often than they occur.
# Vaccinia pol inh: vaccinia E9 polymerase processive synthesis inhibition | in vitro processive DNA synthesis, absorbance read-out; hits give low values | normalized absorbance, % (test concentration not listed) | 46,000 compounds, 0.94% hits | AID 493162; in the data active = normalized absorbance mostly below about 85%, no sharp cut-off; inactive = mostly above about 86%
# * marks the source's active call; other numbers are inactive results.
SMILES,Vaccinia pol inh
Cc1ccc(S(=O)(=O)NC(=O)c2ccc(Cl)nc2Cl)cc1,99.6
O=C1Nc2ccccc2C(O)(C(=O)NC2CC2)N1c1ccccc1 (stereo not drawn),94.1
CCCCN(Cc1ccco1)C(=O)c1cc2c(=O)oc3ccc(C)cc3c2s1,102.5
CCN1/C(=C/c2ccc3ccccc3[n+]2CC)Sc2cc(NC(C)=O)ccc21,39.2*
COc1ccc2c(c1)c(OC)[n+](C)c1c3cc4c(cc3ccc21)OCO4,76.9*
O=C1Nc2ccccc2S/C1=C/c1ccc(C(=O)N2CCCCC2)cc1,95.1
COC(=O)c1noc(C)c1-c1ccnn1C(=O)c1cc(C(F)(F)F)cc(C(F)(F)F)c1,97.4
CCCNC(=O)Cc1c(C)nc2cc(-c3ccccc3)nn2c1C,96.8
CCOc1ccc2nc(Nc3nc(O)cc(=O)[nH]3)nc(C)c2c1,99.8
CC1=NN2C(=N)/C(=C/c3cn(CCOc4c(C)cccc4C)c4ccccc34)C(=O)N=C2S1,100.6
Oc1ccccc1C=Nc1ccccc1O,100.8
COc1ccccc1/C=C/C(=O)OCCN1CCCC1=O,103.1
COc1cccc(C(=O)N2CCCCC2C)c1 (stereo not drawn),100.7
COc1ccc2c(c1)c(=O)c(S(=O)(=O)c1ccccc1)cn2Cc1ccccc1,98.3
Fc1ccc(-c2oncc2-c2nnnn2-c2ccc(Cl)cc2)cc1,79.2
O/N=C1/C2CN3CCN(C2)CC1(Cc1ccccc1)C3,100.5
CN(C)S(=O)(=O)c1ccc(C(=O)Nc2nccs2)cc1,96.9
CCN(CC)S(=O)(=O)c1ccc(C(=O)Nc2nccs2)cc1,85.6*
CC(=O)N(C(C)=O)c1nccc(-c2c(-c3ccccc3)noc2C)n1,96.9
O=C(NCCCN1CCCCC1)c1cc(Sc2ccc(F)cc2)nc2ccccc12,101.1
Cc1ccc2oc(-c3ccccc3)cc(=NCCN3CCOCC3)c2c1,72.1*
Cc1cccc(COc2ccc3ccc(=O)oc3c2)c1,98.9
COCC1=NN(c2ccccc2)C(=O)C1,100.0
Cc1ccc2oc(-c3ccccc3)c(C(=O)O)c(=O)c2c1,87.4
c1ccc2sc(CCc3nc4ccccc4s3)nc2c1,98.5
SMILES,Vaccinia pol inh
N#Cc1cnn(-c2ccc(C(F)(F)F)cn2)c1N,100.9
Cc1cc(Nc2ccccc2)nc(Nc2ccccc2)n1,100.0
CCNc1nc2ccccc2n1Cc1ccccc1F,79.7
Cc1cc(N(C)Cc2ccccc2)nc2cc(O)ccc12,77.1*
CCC(N=c1cc(-c2ccc(OC)cc2)oc2ccc(C)cc12)C(=O)O (stereo not drawn),97.9
Cn1ncc(I)c1C(=O)O,101.2
N#Cc1cc(Br)ccc1N=C1CCCN1c1cccc(Cl)c1,99.6
NC1=NC(=O)C(CC(=O)Nc2ccccc2SC(F)(F)F)S1 (stereo not drawn),105.6
Fc1cccc(CSCc2c(F)cccc2Cl)c1,108.4
CCN1CCN(CC(O)COc2ccc(C(=O)OC)cc2)CC1 (stereo not drawn),99.5
COc1ccc2c(c1OC)CN1CCc3cc4c(cc3C1C2)OCO4 (stereo not drawn),99.9
O=C1c2c(O)ccc(O)c2C(=O)c2c(NCCNCCO)ccc(NCCNCCO)c21,7.8*
Cc1cc2cc(CNC(=S)NCCc3ccccc3)ccc2n1C,81.7
C[n+]1cc2c3c(ccc2c2ccc4cc5c(cc4c21)OCO5)OCO3,93.4
CCOC(=O)c1cnc2c(ccc3ccccc32)c1NCC(C)C,100.2
O=C(O)c1oc2ccc(Br)cc2c1-n1cccc1,66.6*
O=C(O)CNC(=O)C1CCCCC1,103.0
c1ccc2cc3c(Nc4ccc(N5CCOCC5)cc4)ccnc3cc2c1,67.1*
CCc1ccc(C2NCc3ccccc3-n3cccc32)cc1 (stereo not drawn),100.1
COC(=O)c1c(=O)n(O)c2cc(Cl)c(Cl)cc2[n+]1[O-],100.1
CCN(CC)c1ncnc2c1[nH]c1ccc(C)cc12,99.9
CC(NC(=O)CSc1cccc[n+]1[O-])c1ccccc1 (stereo not drawn),108.9
S=C(NCC1CCCO1)SCc1cn2ccccc2n1 (stereo not drawn),100.6
COc1ccc2cc3[n+](cc2c1OC)CCc1cc2c(cc1-3)OCO2,81.7*
NC(=O)Cn1cc(/C=C2/C(=O)NC(=O)N(C3CCCCC3)C2=O)c2ccccc21,99.8
SMILES,Vaccinia pol inh
O=C1CC(N2C(=O)C3CC=CCC3C2=O)C2COC1O2 (stereo not drawn),101.4
Cc1ccc(C)c(CSc2nncn3c2cc2occc23)c1,91.1
CC(C)(C)C(=O)COC(=O)c1sc2ccccc2c1Cl,104.2
O=C(/C=C/c1ccccc1)/C=C/c1ccco1,77.6
CCOC(=O)c1cnn(-c2ccccn2)c1N,101.4
O=C(O)CCCc1ccc2ccc3cccc4ccc1c2c34,79.8*
CCNc1cc(N)[n+](CC)c2n[nH]c(/N=C/c3cc(Cl)cc(Cl)c3O)c12,69.0*
Cc1ccc(-c2csc(=N)n2-c2ccccc2)cc1,96.7
CCSc1nc2ccccc2n1CC(=O)O,100.6
N[C@@H](CC1CCCCC1)C(=O)O,99.3
CCn1c(=O)c2cc(C(=O)NCCCN3CCCCCC3)sc2c2ccccc21,59.8
O=C(COc1cccc2ccccc12)N1CCc2ccccc2C1,124.4
Cc1c(CC(=O)O)c(=O)oc2c(C)c3occ(-c4ccc(Br)cc4)c3cc12,65.0*
CCN1C(=O)c2ccccc2S(=O)(=O)c2ccc(C(=O)N3CCCC3)cc21,102.3
CCN1/C(=c2/sc3nc4ccccc4n3c2=O)Sc2ccc(OC)cc21,99.2
N#CC1(c2ccc(Cl)cc2)c2ccccc2NN1c1ccccc1 (stereo not drawn),98.1
O=C(c1cc(S(=O)(=O)N2CCCCC2)c(Cl)cc1Cl)N1CCCCC1,101.3
c1ccc(CSc2ncn[nH]2)cc1,100.2
Cc1cc(/C=N/O)nc(=O)[nH]1,99.8
Cc1nc(C#N)c(Nc2ccccc2)o1,102.0
N=C1/C(=C\c2coc3ccccc3c2=O)C(=O)N=C2SC=NN12,45.6*
CC1CC(C)CN(CCCNC(=O)c2cc3c(=O)[nH]c4ccccc4c3s2)C1 (stereo not drawn),57.8*
CC1Cc2ccccc2N1C(=O)C12CCC(C)(C(=O)O1)C2(C)C (stereo not drawn),99.9
Clc1cccc(-n2cc(-c3ccccc3)c3c(NCC4CCCO4)ncnc32)c1 (stereo not drawn),101.5
Cc1ccccc1NC1=NC(C)(C)CS1,106.1
SMILES,Vaccinia pol inh
Cc1cc(C)c(OC2CN(C(c3ccccc3)c3ccccc3)C2)c(C)c1,99.6
Clc1ccc2oc(-c3ccccc3)cc(=NCC3CCCO3)c2c1 (stereo not drawn),59.3*
COC(=O)c1cccnc1-n1c(=O)c2cccnc2n(Cc2ccccc2F)c1=O,101.2
C(=NCc1ccccc1)c1cn(-c2ccccc2)nc1-c1cccnc1,98.2
CCOc1ccc(C(=O)Nc2nnc(-c3ccccc3)s2)cc1,100.6
N#CC(C(=O)COc1ccccc1)c1nc2ccccc2[nH]1 (stereo not drawn),107.2
O=C1NC(=O)/C(=C\c2ccccc2)S1,74.1*
CN(Cc1ccco1)C(=O)C1CCCN1S(=O)(=O)c1cccc2nsnc12 (stereo not drawn),98.5
CC1CCCN(CCCNC(=O)c2coc3nc4ccccc4nc23)C1 (stereo not drawn),60.3*
COC(=O)c1cc(-c2cccnc2)nc2ccccc12,96.4
O=C(/C=C/c1cn(-c2ccccc2)nc1-c1ccccc1)OCC(=O)N1CCCC1,97.3
Cc1nn(-c2ccc3nnc(C)n3n2)c(C)c1CCC(=O)O,100.4
